PubChem BioAssay
Several values for one entry are separate records, joined by “and”; a condition that tells them apart may be missing. Equal values may be shown once. Activity calls are given as the source filed them. Unless noted, no stated cut-off is given here; in the data, active means parasite load remaining mostly below about 12% (no sharp cut-off); inactive means mostly above about 10%.

How the values were obtained:
[1] = glutamate transport activators, MN-1 cells, MN-1 cell line (AID 1612); conditions: MN-1 motor neuron cells, stronger effect = higher value;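 further: tested at 1 µM final; 0% = mean of DMSO vehicle wells on each plate; positive means more glutamate uptake than control and negative means less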
[2] = GFP-Q80 aggregate reduction, neuronal-like cells, cell-based, NGF-treated PC12, GFPQ80 (AID 1614); conditions: PC12 NGF-treated GFP-polyQ80 inclusion reduction;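 further: lower means fewer inclusions and 0 means no inclusions at all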
[3] = 75Q-TubH aggregate inhibition, S. cerevisiae, yeast (AID 1616); conditions: S. cerevisiae 75Q-TubH polyglutamine aggregation suppression; stronger effect = higher value
[4] = compounds altering viability of human ES cells (AID 493140; call rule not given here;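 further: cells exposed to compounds for four days before counting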); conditions: human embryonic stem cell survival screen; stronger effect = higher value
[5] = P. berghei load reduction in hepatocytes – cell-based, HepG2, luciferase luminescence, HepG2 viability, primary screen (AID 624349);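 further: 100% = mean of DMSO negative control wells on the same plate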; conditions: P. berghei liver stage in HepG2, luciferase luminescence, concentration not given here; parasite load remaining: stronger effect = lower value; viability: measured here: HepG2 viability without parasites
[6] = Wnt pathway potentiators raising nuclear beta-catenin – imaging, WNT3A-conditioned medium, mouse C2C12, NPC library, primary screen (AID 1117326; in the data active means nuclear beta-catenin stimulation mostly above about 4.2%, no sharp cut-off; inactive means mostly below about 10%; further: reference of the scale not given here); conditions: stronger effect = higher value

| SMILES | glutamate uptake change [1] | inclusion score [2] | aggregation suppression score [3] | survival [4] | parasite load remaining [5] | viability [5] | nuclear beta-catenin stimulation ([6]; at 10 µM) | nuclear beta-catenin stimulation ([6]; stimulation, at 2 µM) |
| --- | --- | --- | --- | --- | --- | --- | --- | --- |
| CCC(Cc1c(I)cc(I)c(N)c1I)C(=O)O (configuration not stated) | 7.36% | 2 | 0.027 | 8.83 (inactive) | 85.1% (inactive) and 170% (inactive) and 66.3% (inactive) | 78.9% and 86.3% and 103% | 1.2% (inactive) | -1.1% |
| Cc1c(N(C)CS(=O)(=O)O)c(=O)n(-c2ccccc2)n1C | -8.12% | 2 | 1.09 | 3.25 (inactive) | 109% (inactive) and 141% (inactive) and 63.8% (inactive) | 100% and 88.3% and 95.6% | -0.4% (inactive) | 0.9% |
| CN(C)CCOC(=O)C(c1ccccc1)C1(O)CCCC1 (configuration not stated) | -0.32% | 2 | 1.32 | 12.5 (inactive) | 73.9% (inactive) and 104% (inactive) and 58% (inactive) | 70.9% and 70% and 90.8% | 0.3% (inactive) | 1.3% |
| CC(N)CCCC(C)(C)O (configuration not stated) | -4.36% | 2 | 1.46 | 21.5 (inactive) | 31.8% (inactive) and 120% (inactive) and 114% (inactive) | 50.3% and 90.2% and 93.5% | 2.3% (inactive) | 1.6% |
| CCCCOc1ccc(CC(=O)NO)cc1 | 0.25% | 2 | 1.14 | 12.2 (inactive) | 13.5% (inactive) and 151% (inactive) and 84.2% (inactive) | 47.8% and 71.4% and 91% | 0% (inactive) | 0.3% |
| CN1CCC(OC(c2ccccc2)c2ccccc2)CC1 | 17.3% | 2 | 1.27 | 4.58 (inactive) | 97.1% (inactive) and 89.2% (inactive) and 61.4% (inactive) | 96.1% and 75.8% and 94.2% | 0.7% (inactive) | 1.6% |
| CC(C)(Oc1ccc(Cl)cc1)C(=O)O | 12.1% | 2 | 1.01 | 4.75 (inactive) | 91.8% (inactive) and 94% (inactive) | 98.7% and 75.8% | 1.8% (inactive) | 2.1% |
| COc1ccc(NS(=O)(=O)c2ccc(N)cc2)nn1 | 8.78% | 2 | 1.18 |  | 118% (inactive) and 103% (inactive) and 48% (inactive) | 101% and 69.5% and 83.6% | -1.8% (inactive) | 2.2% |
| CO[C@@H]1[C@@H](OC(N)=O)[C@@H](O)[C@H](Oc2ccc3c(O)c(NC(=O)c4ccc(O)c(CC=C(C)C)c4)c(=O)oc3c2C)OC1(C)C | -19% | 2 | 0.623 |  | 96.3% (inactive) and 84% (inactive) | 73.9% and 88.8% | -0.7% (inactive) | 1.5% |
| OCc1ccccc1O | 16.3% | 2 | 1.11 |  | 91.8% (inactive) and 36.5% (inactive) | 78.7% and 97.3% | 0.4% (inactive) | 1.3% |
| Cc1cc(=O)[nH]c(=S)[nH]1 | 14.6% | 2 | 1.02 |  | 70.4% (inactive) | 92% | -1.2% (inactive) | -0.4% |
| O=C(O)CCCCC1CCSS1 (configuration not stated) | -7.39% | 2 | 0.186 |  | 165% (inactive) | 96.8% | 0% (inactive) | -0.2% |
| Oc1cccc(O)c1 | 8.45% | 2 | 1.13 |  | 91.2% (inactive) and 38.4% (inactive) | 77.8% and 101% | -0.3% (inactive) | 0.3% |
| O=c1cc[nH]c(=S)[nH]1 | 7.71% | 2 | 1.48 |  | 64% (inactive) | 87.2% | -0.3% (inactive) | 1.5% |
| O=C1c2c(O)cccc2Cc2cccc(O)c21 | 5.46% | 2 | 1.2 |  | 94% (inactive) and 68.1% (inactive) | 73% and 78.8% | -3.3% (inactive) | -2% |
| O=C(O)c1cc(=O)c2ccccc2o1 | 2.44% | 2 | 1.45 |  | 136% (inactive) | 95.8% | -0.2% (inactive) | 0.2% |
| Cc1c(C(N)=O)cc([N+](=O)[O-])cc1[N+](=O)[O-] | -10.4% | 2 | 0.968 |  | 143% (inactive) | 90.9% | -0.3% (inactive) | -0.9% |
| S=P(N1CC1)(N1CC1)N1CC1 | 2.63% | 1.5 | 0.449 |  | 137% (inactive) and 49.2% (inactive) | 91% and 141% | -0.7% (inactive) | -0.3% |
| CN(C)/N=N/c1nc[nH]c1C(N)=O | -11.4% | 2 | 1.16 |  | 56% (inactive) and 17.1% (inactive) | 91.9% and 74% | 1.8% (inactive) | -1.7% |
| NC(=O)c1ccc([N+](=O)[O-])cc1Cl | 19.4% | 2 | 1.31 |  | 63.8% (inactive) and 35.2% (inactive) | 105% and 84.3% | -0.6% (inactive) | 0.9% |
